Most compounds without a hit are left out; they make up all but 3.1% or so of the library.
Mtb BioA inh: inhibitors of Mycobacterium tuberculosis BioA enzyme | purified M. tuberculosis BioA enzyme, plate reader | inhibition, % at 9.99 µM | 0.096% of 360,000 active | AID 602481; in the data active means inhibition above about 40%; inconclusive means no clear call, values can overlap the other calls
FadD28 binding: blocks FadD28 binding to the bisubstrate probe | inhibition, % at 12.5 µM | AID 588549 | 0.22% of 360,000 active | fluorescence polarization; in the data active means inhibition above about 8.5%, passing the limit was not always enough; inconclusive means no clear call, values can overlap the other calls
GDH-TPI counter: inhibits GDH-TPI coupling enzymes, artifact for Mtb FBA screen; inhibition, % at 4.8 µM; GDH-TPI coupled enzyme counterscreen, NADH absorbance; AID 588335; 1.2% of 360,000 active; in the data active means inhibition above about 30%;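 further: 0% = DMSO wells and 100% = wells lacking the enzyme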
FBA Mtb inh: Mtb fructose-bisphosphate aldolase inhibition. P9WQA3. purified M. tuberculosis FBA, fluorescence read-out. inhibition, % at 1 µM. 2.3% of 360,000 active. AID 588726; in the data active means inhibition above about 27%;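 further: 0% = vehicle and 100% = reference inhibitor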
Target sequence (P9WQA3 whole entry, looked up): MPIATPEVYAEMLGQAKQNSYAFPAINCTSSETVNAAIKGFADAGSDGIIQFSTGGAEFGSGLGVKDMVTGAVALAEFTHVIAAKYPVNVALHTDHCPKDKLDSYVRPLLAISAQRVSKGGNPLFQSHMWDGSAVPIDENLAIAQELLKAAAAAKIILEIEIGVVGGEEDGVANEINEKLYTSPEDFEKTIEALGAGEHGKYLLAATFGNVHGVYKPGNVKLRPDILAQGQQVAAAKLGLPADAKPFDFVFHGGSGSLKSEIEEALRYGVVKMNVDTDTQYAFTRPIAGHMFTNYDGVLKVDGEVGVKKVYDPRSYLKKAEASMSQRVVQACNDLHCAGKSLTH
3CLpro inhibitor: SARS-CoV 3CLpro protease inhibition; P0C6X7; recombinant SARS-CoV 3CLpro, quenched FRET peptide cleavage; inhibition, % at 6 µM; 0.14% of 290,000 active; AID 1706; in the data active means inhibition above about 12%
Starred values were filed as active, the others as inactive; ? = inconclusive; . = no result given; + = active, no number.

SMILES	Mtb BioA inh	FadD28 binding	GDH-TPI counter	FBA Mtb inh	3CLpro inhibitor
Cn1ccc2c(-c3ccc(C(=O)O)cc3)cc3c(c21)C1CCC3O1 (stereo not given)	1	-4	.	+	.
CCCN1C[C@H](C)[C@@H](OC)CN(C)C(=O)c2cc(NC(=O)c3cccc(F)c3)ccc2OC[C@H]1C	4	.	.	.	.
Cc1ccc(C(=O)CCC(=O)N2CCN(c3ccc(F)cc3)CC2)cc1	0	0	1	1	3
O=C1NC(=S)S/C1=C/c1ccc(OC(=O)c2ccco2)cc1	-1	-1	21	-9	5
Cc1noc(C)c1NC(=O)N(C)C[C@@H]1OCCCC[C@@H](C)Oc2ccc(NC(=O)Nc3ccc(F)cc3)cc2C(=O)N([C@H](C)CO)C[C@H]1C	-2	.	.	.	.
CCOC(=O)c1nc2sc(C)c(C)c2c(=O)[nH]1	.	-3	14	126*	2
COc1ccc(NC(=O)/C(C#N)=C\c2ccc(OCc3ccc(C(=O)O)cc3)c(OC)c2)cc1	.	-4	18	-1	1
C[C@@H]1CN([C@H](C)CO)C(=O)c2c(c3ccccc3n2C)-c2ccccc2CO[C@@H]1CN(C)Cc1cccnc1	2	.	.	.	.
COc1ccc(/C=C2\C(=O)N(c3c(Cl)cc(Cl)cc3Cl)N=C2NC(=O)c2cccc([N+](=O)[O-])c2)cc1	0	8.4*	4	-3	4
Cc1ccc(S(=O)(=O)Nc2ccc(-c3nc4ccc(C)cc4s3)cc2)cc1	.	-1	10	183*	3
O=C(C[C@@H]1CC[C@@H]2[C@H](COC[C@H](O)CN2Cc2cccc(C(F)(F)F)c2)O1)NCc1ccncc1	-1	.	.	.	.
CNc1ccc(-c2ccccc2OC)cn1	0	0	22	114*	.
CCCc1cc(=O)oc2c(C)c(OCC(=O)N3CCC(C(N)=O)CC3)ccc12	-1	0	25	24	-3
CC(=O)N=c1c(C#N)cc2c(=O)n3cccc(C)c3nc2n1Cc1ccco1	2	-1	9	+	1
COCC#Cc1cnc2c(c1)C(=O)N([C@H](C)CO)C[C@H](C)[C@@H](CN(C)C(=O)C1CCCCC1)O2	-3	.	.	.	.
Cn1c(=O)c2cc(NC(=O)Cc3ccccc3F)ccc2n1Cc1ccc(Cl)cc1	0	-4	4	133*	.
ClCc1nc2ccccc2c2ccccc12	-2	-3	7	4	1
C[C@H]1CN([C@@H](C)CO)C(=O)c2cccc(NS(C)(=O)=O)c2O[C@@H]1CN(C)C	-1	.	.	.	.
C[C@H](O)C#Cc1ccc([C@H]2[C@@H](CO)N3CCCCN(C(=O)c4ccc(F)cc4)C[C@H]23)cc1	0	.	.	.	.
Oc1ccc(/C=N/Nc2cc(N3CCCC3)nc(N3CCCC3)n2)cc1	0	1	11	-1	0
COc1ccc(C(=O)Nc2cnc3ccccn3c2=O)cc1	.	-1	49*	-1	1
COc1ccc(NC(=O)C#Cc2ccccc2)cc1OC	2	1	34*	0	0
CC1(C)CC(=O)C=C(c2ccc3[nH]ccc3c2)C1	1	-5	34*	-2	.
Cc1c(CC(=O)O)c(=O)oc2cc(OCc3ccc(Cl)cc3)ccc12	0	-1	18	126*	4
O=C(CC(=O)NC1CCCCC1)N/N=C/c1ccccc1Cl	-1	-1	-1	-1	-3
SMILES	Mtb BioA inh	FadD28 binding	GDH-TPI counter	FBA Mtb inh	3CLpro inhibitor
O=C(O)c1ccccc1-c1ncc(-c2ccccc2)o1	-1	-1	18	123*	.
Cc1cc(=O)oc2cc(OC(=O)c3cncc(Br)c3)ccc12	.	-2	-3	+	-1
CC(=O)c1cccc(NC(=O)c2ccc([N+](=O)[O-])o2)c1	1	1	46*	0	.
C[C@H]1CN([C@@H](C)CO)S(=O)(=O)c2ccc(-c3ccccc3)cc2O[C@H]1CN(C)C(=O)C1CC1	2	.	.	.	.
C[C@H]1CN([C@@H](C)CO)S(=O)(=O)c2ccc(C#Cc3cccc(F)c3)cc2O[C@@H]1CN(C)C(=O)NC1CCCCC1	2	.	.	.	.
Cc1onc(-c2ccccc2)c1C(=O)N/N=C/c1ccc([N+](=O)[O-])c(O)c1	1	0	19	-4	-5
O=[N+]([O-])c1ccc(O)c(-c2nc(-c3ccccc3)c(-c3cccs3)[nH]2)c1	1	1	8	2	1
CN(C)c1ccc(-c2nc3ccccc3c(=O)[nH]2)cc1	.	-2	74*	2	4
Cc1ccc(S(=O)(=O)N[C@H]2CC[C@@H](CCn3cc(-c4cccnc4)nn3)O[C@@H]2CO)cc1	4	.	.	.	.
Clc1cccc(-c2ccnc3nc(-n4cccc4)nn23)c1	.	-3	6	11	5
CC(Oc1ccc2c3c(c(=O)oc2c1)CCC3)C(=O)NCc1cccnc1 (stereo not given)	.	-1	16	12	-4
O=C(c1cc(-c2cccs2)nc2ccccc12)N1CCN(c2ccccc2O)CC1	.	-5	0	10	-2
CCCn1c(-c2cccs2)nc2nc3ccccc3nc21	1	-7	31*	+	-2
O=C(O)CCCNc1cc(N2CCN(C(=O)c3ccco3)CC2)c2noc3c2c1C(=O)c1ccccc1-3	-15	18*	10	-3	3
Cc1cc(C(=O)N/N=C/c2cccnc2)c2ccccc2n1	9	.	-10	-5	-6
CC1=C2[C@@H](c3ccccc3)OB(O)C[C@@H]2n2c(=O)n(-c3ccccc3)c(=O)n2C1	-1	.	.	.	.
O=C(c1ccc(F)cc1)c1cc2ccc(O)cc2oc1=O	0	0	10	-6	-1
O=c1[nH]c2cc3c(cc2cc1C(c1nnnn1C1CCCCC1)N1CCSCC1)OCCO3 (stereo not given)	.	-1	20	28*	2
O=c1[nH]c(N/N=C/c2ccccc2Br)nnc1-c1ccccc1	.	-5	39*	0	6
Cc1noc(C)c1NC(=O)N(C)C[C@@H]1Oc2ccc(NS(=O)(=O)c3ccc(F)cc3)cc2CC(=O)N([C@@H](C)CO)C[C@@H]1C	2	.	.	.	.
COc1ccc(Cl)cc1C(=O)NN=C1CCCC1	.	-3	16	-1	.
C[C@@H]1CN([C@@H](C)CO)S(=O)(=O)c2ccc(C#CC3CC3)cc2O[C@@H]1CN(C)Cc1ccncc1	2	.	.	.	.
FC(F)(F)c1cc(-c2ccc(Cl)cc2)nc2ncnn12	1	-1	18	142*	4
COc1cc(OC)c(OC)cc1/C=N/NC(=O)c1cc(-c2cccn2C)n[nH]1	.	-3	38*	4	-6
COc1ccccc1-c1nc(C#N)c(NCc2ccc(F)cc2)o1	3	-2	14	113*	2
SMILES	Mtb BioA inh	FadD28 binding	GDH-TPI counter	FBA Mtb inh	3CLpro inhibitor
COCCn1c(-c2cccs2)nc2nc3ccccc3nc21	0	-3	19	+	4
CCOC(=O)c1ccc(-n2c(CN3CCC(O)CC3)nc3ccc([N+](=O)[O-])cc3c2=O)cc1	.	0	45*	0	5
CCc1ccc(S(=O)(=O)Nc2ccc(-c3nc4cccnc4s3)cc2)s1	-3	-2	45*	+	-1
Cc1ccc2nc3c(cc(C(=O)NC4CCS(=O)(=O)C4)n3Cc3ccccc3)c(=O)n2c1 (stereo not given)	4	1	26	+	1
CCCn1nc2cc(C(=O)N(CC)c3ccc(OC)cc3)ccc2c1OCC	3	-2	0	40*	0
Cc1cc2oc(=O)cc(CN3CCN(C/C=C/c4ccccc4)CC3)c2cc1O	0	-1	35*	-2	3
